Source: PubChem
ATXN viability: reduces viability in counter-screen for ATXN expression inhibitors | S2 cells (HEK-293 line with an ATXN2-luciferase reporter) viability, CellTiter-Fluor protease fluorescence, 24 h | Potency, µM (highest dose often 56.7 µM), hits mostly cytotoxic | 400,000 compounds, 0.49% hits | AID 651635; note: nearly all actives have a fitted effect of over 40% in size
HepG2 tox-1: HepG2 cytotoxicity, counter-screen for TGF-b inhibitors; HepG2 CAGA-GFP viability, ATP luminescence, 18 h; 410,000 compounds, 0.76% hits; Potency, µM (doses to about 46.1 µM), for the others: at the highest dose activity change, negative = cytotoxicity, most hits filed as cytotoxic
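HepG2 CAGA-GFP cells (1000/well, DMEM with 1% FBS) received compound, then TGF-beta at 500 pg/mL final, and were incubated 18 hours at 37 degrees C. Viability was read by CellTiter-Glo luminescence. Media-only wells were set as complete cell-killing and DMSO as no toxicity.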
VP16 counter: Gal4-VP16 reporter inhibition counter-screen; Drosophila S2 Gal4-VP16 UAS-luciferase, luminescence, 20 h; Potency, µM (top dose mostly 53.6 µM), inactives show top-dose activity, negative = inhibition, most hits filed as inhibitors; 310,000 compounds, 3.5% hits;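 note: Gal4-VP16 expression switched on by copper sulfate through the metallothionein promoter; % is set by controls: 0 for no effect and ±100 for the full control effect; nearly all actives have a fitted effect of over 50% in size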
TGFb inhibitor: blocks TGF-b signaling. HepG2 CAGA-GFP TGF-b/SMAD3 reporter, GFP fluorescence, 18 h; TGF-beta stimulated, 500 pg/mL final. Potency, µM (series often up to 46.1 µM), for inactives: at the highest dose activity, negative = inhibition, hits mostly inhibitors. 410,000 compounds, 1.2% hits. AID 588855; note: % is set by controls: 0 for no effect and ±100 for the full control effect; nearly all actives have a fitted effect of over 65% in size
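Read-out: total well GFP (ex488/em500-530) summed from mean per-cell fluorescence. Cells: HEPG2 CAGA-GFP, 1% FBS DMEM, 18 h at 37 degrees C with 500 pg/mL final TGF-beta. Unstimulated wells served as the full-inhibition control; stimulated DMSO wells = 0%.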
ATXN2 expr inh: ATXN2 expression inhibition; HEK-293 ATXN2-luciferase reporter, luminescence, 24 h; Potency, µM (titrated, usually from 57 µM), without a hit: at the highest dose activity change, negative = inhibition, actives largely listed as inhibitors; 360,000 compounds, 0.72% hits; note: % is set by controls: 0 for no effect and ±100 for the full control effect; nearly all actives have a fitted effect of over 55% in size
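qHTS (up to 57 uM final) was run with 24 h compound exposure of reporter cells at 37 °C. Each well was multiplexed: SteadyGlo luminescence measured ATXN2-luciferase expression after a fluorogenic Gly-Phe-AFC viability readout (25 uM final).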
RORg inh: blocks mouse ROR gamma transcriptional activity; Potency, µM (top dose mostly 53.6 µM), without a hit: at the top dose activity change, negative = inhibition, actives largely listed as inhibitors; 310,000 compounds, 5.4% hits; P51450; Drosophila S2 Gal4-RORgamma UAS-luciferase reporter, 20 h; note: % is set by controls: 0 for no effect and ±100 for the full control effect; nearly all actives have a fitted effect of over 60% in size
Target sequence (P51450 whole entry, looked up, the tested form may be a part): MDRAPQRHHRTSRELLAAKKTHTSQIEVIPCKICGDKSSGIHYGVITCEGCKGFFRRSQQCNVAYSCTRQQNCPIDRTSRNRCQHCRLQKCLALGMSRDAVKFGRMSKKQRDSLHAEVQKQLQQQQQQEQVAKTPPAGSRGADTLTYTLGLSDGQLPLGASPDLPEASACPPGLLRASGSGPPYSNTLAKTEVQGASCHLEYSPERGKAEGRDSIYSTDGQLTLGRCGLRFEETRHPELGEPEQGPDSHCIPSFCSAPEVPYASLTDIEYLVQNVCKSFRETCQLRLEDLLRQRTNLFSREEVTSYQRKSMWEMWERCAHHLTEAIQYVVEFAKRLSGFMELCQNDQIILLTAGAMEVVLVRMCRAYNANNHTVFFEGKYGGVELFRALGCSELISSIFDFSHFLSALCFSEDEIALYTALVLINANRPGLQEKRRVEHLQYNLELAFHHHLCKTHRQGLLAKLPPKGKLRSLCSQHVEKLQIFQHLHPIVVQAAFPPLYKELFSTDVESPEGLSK
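Schneider cells (Drosophila), stable Gal4 DBD–ROR gamma + UAS-luc; 1 hr cmpd preincubation; Cu2+ induction 700 uM final; 20 hr ambient; luminescence.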
TGFb confirm: TGF-b pathway inhibition, cherry-pick retest; shares compounds with TGFb inhibitor; HepG2 CAGA-GFP TGF-b reporter, GFP fluorescence, 18 h; cells stimulated with TGF-beta, 500 pg/mL; Potency, µM (titrated, usually from 46.1 µM), inactives show top-dose activity, negative = inhibition, actives largely listed as inhibitors; 1,600 compounds, 63% hits; note: % is set by controls: 0 for no effect and ±100 for the full control effect; nearly all actives have a fitted effect of over 65% in size
HepG2 tox-2: counter-screen for TGF-b inhibitors: cytotoxicity in HepG2 cells | shares compounds with TGFb inhibitor | HepG2 CAGA-GFP viability, ATP luminescence, 18 h; cells stimulated with TGF-beta, 500 pg/mL | Potency, µM (series often up to 46.1 µM), for the others: top-dose activity, negative = cytotoxicity, actives largely listed as inhibitors | 1,600 compounds, 27% hits; note: % is set by controls: 0 for no effect and ±100 for the full control effect; nearly all actives have a fitted effect of over 70% in size
TGFb CCL64 inh: orthogonal confirmation of TGF-b inhibitors in CCL64 cells; shares compounds with TGFb inhibitor; CCL64 CAGA-GFP reporter, TGF-b stimulated, GFP fluorescence, 18 h; Potency, µM (series often up to 46.1 µM), for the others: top-dose activity, negative = inhibition, hits mostly inhibitors; 1,600 compounds, 41% hits; AID 720536; note: nearly all actives have a fitted effect of over 65% in size
COP TGFb inh: validation of TGF-b inhibitors in HepG2 COP promoter reporter | shares compounds with TGFb inhibitor | HepG2 COP-GFP TGF-b reporter, GFP fluorescence, 18 h; cells stimulated by added recombinant TGF-beta | Potency, µM (top dose mostly 46.1 µM), for inactives: at the top dose activity, negative = inhibition, most hits filed as inhibitors | 1,600 compounds, 3% hits; note: nearly all actives have a fitted effect of over 70% in size
The depositor's hits bear a star; i = inactive; ? = inconclusive; · = not tested or not shown. Most compounds without a hit are left out; they make up all but 6.3% or so of the library. Calls come from the whole dose curve; as a rule, active = well fitted curve in the direction sought with a large enough effect; inconclusive = small, poorly fitted or top-dose-only effect, or another doubt; inactive = no such curve, though single readings can be large; an effect the other way counts as inactive or inconclusive. Potency is the fitted concentration of half-maximal effect.

SMILES	ATXN viability	HepG2 tox-1	VP16 counter	TGFb inhibitor	ATXN2 expr inh	RORg inh	TGFb confirm	HepG2 tox-2	TGFb CCL64 inh	COP TGFb inh
Cc1ccc2c(c1)Cc1c(C(=O)NN3CCCCC3)nn(-c3ccc(Cl)cc3Cl)c1-2	·	·	-5%	·	·	?	·	·	·	·
CCc1ccc(C2CCNCC2)cc1	i	·	·	·	-16%	·	·	·	·	·
CCOC(=O)[C@]12Cc3cc(OC)ccc3[C@H]1N(C)C(=O)c1ccccc12	i	·	·	·	16%	·	·	·	·	·
c1ccc(C2c3ccccc3-n3nncc3CN2CC2CCCCC2)cc1 (stereo not drawn)	i	-10%	·	11µM*	-19%	·	18µM*	?	26µM*	26%
COc1ccc(C[C@H]2NC[C@H](O)[C@H]2OC(C)=O)cc1	?	-20%	·	0.22µM*	0.1µM*	·	0.073µM*	0.65µM*	0.1µM*	-1%
O=C(COc1ccccc1)N1CCN(C/C=C/c2ccccc2)CC1	?	-14%	3%	?	-6%	24%	·	·	·	·
CCCCn1c(O)c(/C=N/NC(=O)c2ccncc2)c(=O)[nH]c1=O	i	19%	-7%	32%	8%	-16%	·	·	·	·
Clc1ccc2ccccc2c1	·	·	2%	·	·	0%	·	·	·	·
COC(=O)C1=C(c2ccc(OC(F)(F)F)cc2)C[C@@H]2CC[C@H]1N2C(=O)N1CCC(C)CC1	28µM*	3%	·	6.3µM*	?	·	16µM*	?	?	50%
COC1CC(C)C(OC)c2cc(O)cc(c2O)NC(=O)C(C)=CC=CC(C)C(OC(N)=O)C(C)=CC(C)C1OC (stereo not drawn)	?	1%	·	7.1µM*	3.8µM*	·	0.52µM*	5.2µM*	4.1µM*	22%
O=C(N/N=C/c1c(O)n(Cc2ccco2)c(=O)[nH]c1=O)c1ccccc1O	?	2%	7%	1%	1%	13µM*	·	·	·	·
COc1ccc(-n2nnnc2C(c2ccccc2)N2CCC(n3c(=O)[nH]c4ccccc43)CC2)cc1 (stereo not drawn)	?	-2%	·	8.9µM*	?	·	?	?	?	58%
CC(C)[C@H](NC(=O)[C@H](CC(=O)O)NC(=O)[C@H](Cc1ccccc1)NC(=O)[C@@H](C)NC(=O)[C@@H](N)Cc1ccc(O)cc1)C(=O)N[C@H](C(=O)NCC(N)=O)C(C)C	·	·	2%	·	·	4%	·	·	·	·
COc1ccc(C(c2nnnn2C2CCCCC2)N2CCC3(CC2)C(=O)NCN3c2ccccc2)cc1 (stereo not drawn)	?	-44%	·	?	?	·	?	-21%	18µM*	-4%
COC(=O)[C@@H]1C[C@@]2(O)[C@@H](O)[C@@H](O)[C@@H](O)C[C@H]2N1Cc1cccnc1	·	·	-5%	·	·	-25%	·	·	·	·
